Data on 40 molecules can be found in PubChem BioAssay (EPA / NIEHS).

“And” between values parts separate entries of the source, which are not always exact repeats. Equal values may be shown once. The source made the active and inactive calls. The calls were made as follows: active = hit-call score of the fitted dose curve at least 0.9, where 1 is the maximum; inactive = score below 0.9.

Read-out in the experiment: Monokine induced gamma interferon (MIG), CXCL9 (gene 4283)
As to the kind of experiment: BSK_SAg_MIG: BioMAP Diversity Plus: SAg Assay for Monokine induced gamma interferon (MIG) Biomarker Activity (AID 2283092). The note with it: primary human HUVEC with PBMC; actives raise or lower the signal. As to the method:
BSK_SAg is a cell-based, multiplexed-readout assay that uses umbilical vein endothelium and peripheral blood mononuclear cells, a human vascular primary cell co-culture, with measurements taken at 24 hours after chemical dosing in a 96-well plate.BSK_SAg_MIG is an assay component measured in the BSK_SAg assay. It measures MIG antibody related to regulation of gene expression using ELISA technology.Data from the assay component BSK_SAg_MIG was analyzed into 1 assay endpoint. This assay endpoint, BSK_SAg_MIG, was analyzed with bidirectional fitting relative to DMSO as the negative control and baseline of activity. Using a type of binding reporter, gain or loss-of-signal activity can be used to understand changes in the signaling as they relate to the gene CXCL9. Furthermore, this assay endpoint can be referred to as a primary readout, because this assay has produced multiple assay endpoints where this one serves a signaling function. To generalize the intended target to other relatable targets, this assay endpoint is annotated to the cytokine intended target family, where the subfamily is chemotactic factor.
The levels of cell surface (or secreted, indicated by the prefix "s") biomarker endpoints were measured by ELISA. Overt cytotoxicity to cells in confluent adherent cultures (all systems other than the BT system) was assessed by measuring total protein levels using sulforhodamine B (SRB) staining in parallel cultures at the time of biomarker measurements, indicated as SRB endpoints. For proliferation assays for adherent cell types, individual cell types are cultured at sub-confluence and relative cell numbers quantified by SRB staining at time points optimized for each system (48 h: 3C and CASM3C systems; 72 h: BT and HDF3CGF systems; 96 h: SAg system). SRB was performed by staining cells with 0.1% SRB after fixation with 10% TCA and reading wells at 560 nm.Viability and proliferation of PBMC (T cells) was quantified by Alamar Blue reduction for the SAg and BT systems. For PBMC viability (referred to as PBMC Cytotoxicity within the assay endpoint names), cells were plated (75,000/well in a 96-well plate) and then chemical samples added for 1 h before addition of activators, SEB and TSST-1 (20 ng/mL final concentration each). Cells were incubated for 90 h. Then, Alamar Blue (20 uL/well) (Invitrogen, Cat DAL1100) was added for 6 h, and the plates were read with a fluorescence microplate reader at 546/580 nm (excitation/emission). For PBMC proliferation, cells were plated and activated as above but incubated for only 16 h prior to addition of Alamar Blue. Plates were read after 6 h.
On to `COc1cccc(O)c1`, for which the result was inactive.

Take `O=C(O)CCC(F)(F)C(F)(F)C(F)(F)C(F)(F)C(F)(F)F`: the outcome was inactive. For the molecule `COC1=CC(=O)C[C@@H](C)[C@]12Oc1c(Cl)c(OC)cc(OC)c1C2=O`, the outcome was inactive. Regarding `C=COC(=O)C(C)(C)CCCCCC`, the result was inactive. Still for that read-out and setting: then `O=C(NO)c1ccccc1`, with “inactive”. As to `O=C1c2ccc(O)c(O)c2C(=O)c2c(O)ccc(O)c21`, the result was inactive. On the same count and under the same terms, next, `CCCCCCCCCCCCOS(=O)(=O)O`: “inactive”; `C=CC(=O)OCCC(F)(F)C(F)(F)C(F)(F)C(F)(F)C(F)(F)C(F)(F)C(F)(F)C(F)(F)F`: “inactive”.

On to `CN(CCO)S(=O)(=O)C(F)(F)C(F)(F)C(F)(F)C(F)(F)C(F)(F)C(F)(F)C(F)(F)C(F)(F)F`, for which the result was inactive. The same measure, in the same setting: next, `CC(=O)Nc1ccc(O)cc1`: “inactive”.

Consider `O=C(CCCN1CCC(O)(c2ccc(Cl)cc2)CC1)c1ccc(F)cc1`, for which the outcome was inactive.

As a reminder, the AC50 is the concentration at which the activity in the assay is half-maximal. `CC(C)(C)c1ccc(O)c(O)c1`: the AC50 is 34.8 µM (active). Turning to `O=P(O)(O)CCC(F)(F)C(F)(F)C(F)(F)C(F)(F)C(F)(F)C(F)(F)C(F)(F)C(F)(F)F`, the outcome was inactive. The same measure, in the same setting: then `Cc1ccc(N=Nc2c(O)ccc3ccccc23)c(C)c1`, with “inactive”. Same read-out and setting: then `C[C@]12CC[C@@H]3c4ccc(O)cc4CC[C@H]3[C@@H]1C[C@@H](O)[C@@H]2O`, with “inactive”. Take `OCCN1CN(CCO)CN(CCO)C1`: the AC50 is 33.1 µM (active). Regarding `Cc1ccc(C(=O)c2ccccc2)cc1`, the outcome was inactive. Take `O=P(O)(O)CCC(F)(F)C(F)(F)C(F)(F)C(F)(F)C(F)(F)C(F)(F)F`: the result was inactive.

In the case of `CN(C)CCOC(c1ccccc1)c1ccccc1`, the outcome was inactive.

On to `CCOC(=O)CN[C@@H](C(=O)N1CC[C@H]1C(=O)NCc1ccc(/C(N)=N/O)cc1)C1CCCCC1`, for which the result was inactive. As to `Oc1c(Cl)cc(Cl)cc1Sc1cc(Cl)cc(Cl)c1O`, the concentration at half-maximal activity (AC50) was 12.4 µM (active) and 12 µM (active). For the molecule `CCCCC=O`, the outcome was inactive. In the case of `O=C(O)CCC(F)(F)C(F)(F)C(F)(F)C(F)(F)C(F)(F)C(F)(F)F`, the outcome was inactive. Turning to `CCCCCCCCCCCCCCCCCC[N+](C)(C)Cc1ccccc1`, the half-maximal activity concentration (AC50) is 3.19 µM (active). As to `OCC(CO)(CBr)CBr`, the result was inactive. As to `Oc1ccc(Cc2ccccc2O)cc1`, the outcome was inactive. Same read-out and setting: next, `O=C1OC2(c3ccccc31)c1cc(I)c(O)c(I)c1Oc1c2cc(I)c(O)c1I`: “inactive”; `COCN(COC)c1nc(N(COC)COC)nc(N(COC)COC)n1`: “inactive”; `O=C(c1ccccc1)c1ccccc1`: “inactive”. In the case of `CCCCC(CC)C(=O)O` (stereo not given), the result was inactive. Same read-out and setting: next, `C=CC(C)(CCC=C(C)C)OC(C)=O` (stereo not given): “inactive”. On to `CN(C)c1ccc(C(=C2C=CC(=[N+](C)C)C=C2)c2ccccc2)cc1`, for which the half-maximal activity concentration (AC50) is 0.132 µM (active).

For `Cc1[nH]nc2c1N=C(c1ccccc1Cl)c1cc([N+](=O)[O-])ccc1N2`, the AC50 is 8.28 µM (active).

For the molecule `C=CC(=C)CC/C=C(\C)CCC=C(C)C`, the outcome was inactive. Same read-out and setting: next, `CCC(C)c1ccccc1O` (stereo not given): “inactive”; `N=C(N)c1ccc(OCCCCCOc2ccc(C(=N)N)cc2)cc1`: “inactive”.

In the case of `O=C(O)C(F)(F)OC(F)(F)C(F)(F)OC(F)(F)C(F)(F)OC(F)(F)C(F)(F)C(F)(F)C(F)(F)F`, the AC50 was 49.2 µM (active) and 53.4 µM (active). For `Cc1cccc2c1ccc1ccccc12`, the result was inactive. Turning to `CCCCCc1ccc(O)cc1`, the AC50 was 36.7 µM (active). On to `Oc1cc2ccccc2cc1O`, for which the result was inactive.
